Screens as filed in PubChem BioAssay.
uPA generation: qHTS for Inhibitors of Cell Surface uPA Generation | AID 540303, 2011 | Potency, µM (titrated, usually from 38.3 µM), for inactives: at the top dose activity change, negative = inhibition, usual class: inhibitors | hit rate 0.31% among 330,000 | cell surface uPA generation assay, qHTS; active = well fitted inhibition curve with a large enough effect; inconclusive = small, poorly fitted or top-dose-only effect; inactive = no such curve, though single readings can be large or run the other way; tested in mouse RAW 264.7 cells; also: potency is read from the fitted curve at half-maximal effect; nearly all actives have a fitted effect of over 55% in size
DT40 TDP1 no CPT: qHTS for Inhibitors of human tyrosyl-DNA phosphodiesterase 1 (TDP1): qHTS in cells in absence of CPT | DT40 Tdp1-/- hTDP1 cells, no CPT, ATP luminescence, 48 h | Potency, µM (series often up to 46.2 µM), without a hit: at the highest dose activity change, negative = growth inhibition, actives largely listed as inhibitors | hit rate 15% among 420,000 | AID 686978, 2013; also: potency is read from the fitted curve at half-maximal effect; nearly all actives have a fitted effect of over 55% in size
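Growth of hTDP1-complemented DT40 Tdp1-knockout cells is measured by ATP luminescence after at least 48 hr compound exposure at 37 °C, with DMSO substituting for the 20 nM CPT used in the parallel screen.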
IL1B secr inh: qHTS for Inhibitors of Inflammasome Signaling: IL-1-beta AlphaLISA Primary Screen; THP-1 LPS/ATP IL-1B secretion, AlphaLISA, 16 h; stronger effect = lower value; activity change, % at 57.5 µM; hit rate 4.7% among 360,000; in the data active = activity change below about -50%; inconclusive = mostly about -30% to -49%
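Secreted IL-1B measured by AlphaLISA bead assay after 16 h compound exposure of THP-1 cells; compounds (final up to 57.5 uM) added 1 h before LPS (250 ng/mL) and ATP (1.25 mM) stimulation; lower signal means less secretion.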
HT1080 IDH1KD tx: qHTS for induction of synthetic lethality in tumor cells producing 2HG: qHTS for the HT-1080-IDH1KD cell line; HT-1080 IDH1 knockdown viability, ATP luminescence, 48 h; AID 686971, 2013; Potency, µM (doses to about 46.1 µM), for the others: at the highest dose activity, negative = toxicity, actives largely listed as cytotoxic; hit rate 2% among 360,000;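 also: potency is read from the fitted curve at half-maximal effect; 0% = DMSO wells and -100% = cell-free medium wells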
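Using the IDH1-knockdown HT-1080 line run in the same batch and compound series as the NT line, viability after 48 h at 37 °C was determined by CellTiter-Glo luminescence and expressed as % activity.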
HT1080-NT tox: qHTS for induction of synthetic lethality in tumor cells producing 2HG: qHTS for the HT-1080-NT fibrosarcoma cell line; Potency, µM (top dose mostly 46.1 µM), for inactives: top-dose activity, negative = less viability, actives largely listed as cytotoxic; HT-1080-NT fibrosarcoma viability, CellTiter-Glo ATP luminescence, 48 h; hit rate 1.6% among 360,000;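 also: NT is the 2HG producing partner of a matched IDH1 knockdown line; potency is read from the fitted curve at half-maximal effect; 0% = DMSO-treated cells and -100% = media-only wells without cells; nearly all actives have a fitted effect of over 55% in size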
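Viability of the 2HG-overproducing fibrosarcoma line after 48 hours of compound exposure at 37 degrees C was determined by luminescence with CellTiter-Glo, and concentration-effect curves were then fitted and categorized.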
DT40 TDP1 CPT: qHTS for Inhibitors of human tyrosyl-DNA phosphodiesterase 1 (TDP1): qHTS in cells in presence of CPT; chicken DT40 Tdp1-/-;hTDP1 cells + 20 nM CPT, ATP luminescence, 48 h; Potency, µM (doses to about 46.2 µM), for inactives: at the highest dose activity change, negative = growth inhibition, actives largely listed as inhibitors; hit rate 12% among 420,000; also: potency is read from the fitted curve at half-maximal effect; nearly all actives have a fitted effect of over 55% in size
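Chicken DT40 Tdp1-/- cells stably complemented with human TDP1 were seeded at 400 cells/well in medium containing 20 nM camptothecin, exposed to pin-transferred compounds, and grown at 37 °C for at least 48 hr. Viability was read as ATP luminescence.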
* = called active by the depositor; ? = inconclusive; . = no result shown; [ ] = another dose, or the depositor's remark. Most compounds without a hit are left out; they make up all but 19% or so of the library. Unless noted, calls follow the shape of the dose curve; as a rule, active = well fitted curve in the direction sought with a large enough effect; inconclusive = small, poorly fitted or top-dose-only effect, or another doubt; inactive = no such curve, though single readings can be large; an effect the other way counts as inactive or inconclusive. Unless noted, % is scaled to controls: 0 for no effect and ±100 for the full control effect.

SMILES | uPA generation | DT40 TDP1 no CPT | IL1B secr inh | HT1080 IDH1KD tx | HT1080-NT tox | DT40 TDP1 CPT
O=C(NCc1ccc(F)cc1)c1cnc(Cl)c(Cl)c1 | 2% | ? | -79* | 10% | 7% | ?
Cc1cccc(C(=O)Nc2cccc(C(=O)N3CCOCC3)c2)c1 | . | -3% | 15 | 16% | -1% | -2%
Cc1cccc(C)c1OCc1nc2c3cnn(-c4ccccc4F)c3ncn2n1 | . | 1% | . | . | . | -6%
COCCn1c(Cc2ccccc2)nnc1SCC(=O)Nc1oc(C)c2c(C)n[nH]c(=O)c12 | 2% | 0% | 8 | 13% | 7% | 0%
Cn1c(SCC(=O)N2CCc3ccccc32)nc2cccnc21 | -2% | 21µM* | -9 | -14% | -12% | 16µM*
CC(=O)C1CCC2C3CCC4=CC(=O)CCC4(C)C3(F)C(O)CC12C (centres undefined) | 1% | 23µM* | -13 | ? | 11% | 23µM*
COC(=O)c1c(C)n(-c2ccccc2)c2ccc(O)cc12 | . | ? | 23 | ? | 11µM* | ?
CSc1ccccc1C(=O)NCCOc1cccc(C)c1 | -3% | -10% | -91* | -6% | -2% | -24%
Cc1ccc(C)c(Nc2nn3c(=O)c4ccc(C(=O)NCc5cccs5)cc4nc3s2)c1 | . | 15µM* | . | . | . | ?
CCCN1C(=O)SC(CC(=O)Nc2ccccc2)C1=O (centres undefined) | -1% | ? | -4 | 11% | 26% | 23µM*
COC(=O)c1ccc(NC(=O)c2sc3nc(-c4ccccc4)cn3c2C)cc1 | . | 2.6µM* | -23 | -2% | -1% | 6.5µM*
Cc1ccc(-c2nnc(Nc3cccc(Cl)c3)c3ccccc23)cc1S(=O)(=O)NCC1CCCO1 (centres undefined) | . | 4.1µM* | . | . | . | 23µM*
COc1ccc(CN2C(=O)c3ccccc3C2c2nnnn2-c2c(C)cccc2C)cc1OC (centres undefined) | . | ? | -12 | 8% | -6% | ?
CC(=O)Nc1cccc(NS(=O)(=O)c2ccc3c(c2)CCC(=O)N3)c1 | . | -2% | -5 | 6% | 0% | -14%
Cc1noc(C)c1C(=O)N1CCC2(CCN(Cc3ccccc3)CC2)CC1 | . | 14% | . | . | . | 8%
O=C(NC1CCCC1)N[C@@H]1C=C[C@@H](CC(=O)N2CCOCC2)O[C@@H]1CO | . | 5% | 5 | 20% | 24% | ?
CCNC(=O)Cc1ccc(NC(=O)N2CCCCc3ccccc32)cc1 | . | -11% | . | . | . | -14%
Nc1cc(S(=O)(=O)Nc2ccc(Br)cc2)ccc1Cl | 1% | ? | -69* | ? | -18% | ?
Cc1ccc2c(=O)c(C(=O)c3ccc(F)cc3)cn(CC(=O)NCc3ccccc3Cl)c2n1 | . | -7% | . | . | . | -24%
O=C(Nc1cccc(Cl)c1)N1CCN(C/C=C/c2ccccc2)CC1 | -2% | -21% | -51* | -16% | -17% | ?
CC(C)(C)C1CCc2c(sc(NC(=O)c3cc4ccccc4c(=O)o3)c2C(N)=O)C1 (centres undefined) | . | -29% | . | . | . | -10%
O=c1c2cc(NC(=S)NC3CCN(Cc4ccccc4)CC3)ccc2nc2n1CCCCC2 | -11% | 15µM* | -14 | 18µM* | ? | ?
O=C(c1ccc(NS(=O)(=O)c2cccc(C(F)(F)F)c2)cc1)N1CCCC1 | 0% | 8% | 20 | -11% | 4% | 17%
CCOC(=O)Cc1csc(SCn2nnc3ccccc3c2=O)n1 | -6% | ? | 27 | 10% | 5% | -22%
